The record followed here is PubChem BioAssay (Tox21).

Records with an inconclusive call do not appear. Unmarked numbers belong to inactive results. Calls of active or inactive are those of the source. Calls come from the whole dose curve; as a rule, active = well fitted curve in the direction sought with a large enough effect in the repeat runs; inconclusive = weak or mixed curves; inactive = no such curve, though single readings can be large; an effect the other way counts as inactive or inconclusive.
% is set by controls: 0 for no effect and ±100 for the full control effect; potency is the fitted concentration of half-maximal effect.
Note: nearly all actives have a fitted effect of over 50% in size.

Sequence of Cytochrome P450 1A2 (Homo sapiens) (P05177 whole entry, looked up): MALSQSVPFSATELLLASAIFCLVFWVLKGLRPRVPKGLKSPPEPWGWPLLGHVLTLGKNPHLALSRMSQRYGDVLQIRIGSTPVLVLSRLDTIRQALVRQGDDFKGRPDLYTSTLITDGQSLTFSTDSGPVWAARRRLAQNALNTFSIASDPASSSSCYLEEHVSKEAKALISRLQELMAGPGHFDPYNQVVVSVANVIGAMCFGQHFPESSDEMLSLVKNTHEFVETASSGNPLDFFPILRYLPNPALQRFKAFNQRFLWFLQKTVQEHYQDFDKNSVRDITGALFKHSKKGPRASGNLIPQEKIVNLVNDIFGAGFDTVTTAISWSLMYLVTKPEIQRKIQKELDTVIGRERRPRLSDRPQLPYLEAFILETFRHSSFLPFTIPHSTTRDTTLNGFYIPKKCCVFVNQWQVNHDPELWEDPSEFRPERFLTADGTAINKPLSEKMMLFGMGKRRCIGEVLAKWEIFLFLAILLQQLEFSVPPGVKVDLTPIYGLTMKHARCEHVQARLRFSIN
Sequence of Voltage-gated inwardly rectifying potassium channel KCNH2 (Homo sapiens) (Q12809 whole entry, looked up): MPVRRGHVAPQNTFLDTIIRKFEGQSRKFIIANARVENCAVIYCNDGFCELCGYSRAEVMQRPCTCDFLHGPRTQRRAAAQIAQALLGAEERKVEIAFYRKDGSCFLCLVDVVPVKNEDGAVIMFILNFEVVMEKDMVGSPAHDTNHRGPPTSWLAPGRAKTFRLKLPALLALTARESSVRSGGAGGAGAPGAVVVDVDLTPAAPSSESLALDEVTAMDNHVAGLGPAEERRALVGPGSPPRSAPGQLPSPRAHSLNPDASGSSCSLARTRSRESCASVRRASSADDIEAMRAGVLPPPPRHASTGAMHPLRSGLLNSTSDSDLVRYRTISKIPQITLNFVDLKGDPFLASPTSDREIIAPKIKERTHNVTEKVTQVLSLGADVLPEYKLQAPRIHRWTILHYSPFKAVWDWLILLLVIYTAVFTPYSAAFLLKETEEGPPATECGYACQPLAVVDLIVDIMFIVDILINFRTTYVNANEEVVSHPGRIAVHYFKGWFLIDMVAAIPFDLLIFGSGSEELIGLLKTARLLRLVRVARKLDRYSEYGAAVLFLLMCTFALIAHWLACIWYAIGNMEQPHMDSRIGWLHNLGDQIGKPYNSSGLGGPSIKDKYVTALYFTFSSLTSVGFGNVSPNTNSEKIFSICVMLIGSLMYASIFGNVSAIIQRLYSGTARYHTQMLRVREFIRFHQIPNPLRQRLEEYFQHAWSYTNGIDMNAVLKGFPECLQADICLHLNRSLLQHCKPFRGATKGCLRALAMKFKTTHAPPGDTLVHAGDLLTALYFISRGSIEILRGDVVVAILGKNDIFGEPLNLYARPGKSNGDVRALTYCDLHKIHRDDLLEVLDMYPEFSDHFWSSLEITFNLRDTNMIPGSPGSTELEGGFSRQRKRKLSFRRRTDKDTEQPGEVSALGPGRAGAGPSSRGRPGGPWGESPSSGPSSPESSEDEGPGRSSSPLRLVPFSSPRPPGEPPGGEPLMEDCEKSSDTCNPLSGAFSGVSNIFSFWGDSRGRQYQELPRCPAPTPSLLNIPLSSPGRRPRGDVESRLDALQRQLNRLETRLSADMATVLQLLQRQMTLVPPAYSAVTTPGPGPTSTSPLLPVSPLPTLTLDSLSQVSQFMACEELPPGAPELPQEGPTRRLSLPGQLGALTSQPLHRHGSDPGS

The first assay concerns the target Cytochrome P450 1A2 (Homo sapiens) (UniProt P05177). In words: Cytochrome P450 Family 1 Subfamily A Member 2 (CYP1A2) small molecule antagonists: luciferase reporter qHTS assay (AID 1671199). The following applies: P450-Glo CYP1A2 enzyme, luciferin luminescence, 1 h; series mostly up to 53 µM; activity change, negative = inhibition: at the top concentration. A digest of the protocol: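 Signal from luciferin formed by CYP1A2 from a proluciferin substrate is read as luminescence, expressed in relative luminescence units. Compounds sit with enzyme 10 min, NADPH-driven reaction runs 1 h, all at room temperature.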
Consider `O=c1[nH]sc2ccccc12`, for which the Potency is 31.7 µM (active).

As to `CN(C)C(=O)C1(N2CCCCC2)CCN(CC[C@@]2(c3ccc(Cl)c(Cl)c3)CN(C(=O)c3ccccc3)CCO2)CC1`, the “activity change, negative = inhibition” value was -21.4% [at 115 µM].

On to `CCCCCCCCCCCCc1ccc(O)cc1`, for which the Potency was 22.4 µM (active). The same measure, in the same setting: to `Cn1cc(C(=O)[C@@H]2CCc3nc[nH]c3C2)c2ccccc21` belongs 17.4 µM (active); to `c1ccc(CSCc2ccccc2)cc1`, 31.6 µM (active); to `O=C1c2ccccc2Cc2ccccc21`, 0.452 µM (active). For `Oc1cccc(-c2c3nc(c(-c4cccc(O)c4)c4ccc([nH]4)c(-c4cccc(O)c4)c4nc(c(-c5cccc(O)c5)c5ccc2[nH]5)CC4)C=C3)c1`, the “activity change, negative = inhibition” value is 6.17%.

On to `COCCCC/C(=N\OCCN)c1ccc(C(F)(F)F)cc1`, for which the Potency was 0.204 µM (active). Regarding `CCCCCCCCCCCCCCCS(=O)(=O)Oc1ccccc1`, the “activity change, negative = inhibition” value was -22.7%. As for `Oc1ccc(N=Nc2ccccc2)cc1`, the Potency was 16.1 µM (active). Consider `Fc1ccc([C@@H]2CCNC[C@H]2COc2ccc3c(c2)OCO3)cc1`, for which the Potency is 12.9 µM (active). Still for that read-out and setting: next, `Cc1cc(O)c(Cl)c(C)c1Cl`: 17.8 µM (active). With `C[C@@H]1C[C@H]2[C@@H]3CCC4=CC(=O)C=C[C@]4(C)[C@@]3(Cl)[C@@H](O)C[C@]2(C)[C@@]1(OC(=O)c1ccco1)C(=O)CCl`, the “activity change, negative = inhibition” value is -26.5%. In the case of `NNc1nc(-c2ccc([N+](=O)[O-])cc2)cs1`, the Potency was 3.99 µM (active).

On to `NNC(=O)c1cccc(C(=O)NN)c1`, for which the Potency is 10 µM (active). The same measure, in the same setting: next, `C/C(=C(/OCCOc1ccc(Cl)cc1)c1ccc(Cl)cc1Cl)n1ccnc1`: 2.29 µM (active). Same read-out and setting: to `O=C(N/N=C/c1ccccc1O)c1ccncc1` belongs 0.575 µM (active); to `ON=C1CCCC1`, 36.8 µM (active). The same measure, in the same setting: to `CCCCC(CC)COC(=O)c1ccccc1C(=O)O` (centres undefined) belongs 54.2 µM (active). `CC(C)(C)c1ccc(C(=O)O)cc1`: the “activity change, negative = inhibition” value is -8.56% [at 115 µM]. For `C[n+]1ccn(Cc2ccccc2)c1`, the “activity change, negative = inhibition” value was -13.1% [at 115 µM]. Still for that read-out and setting: to `O=C(NO)C1(NS(=O)(=O)c2ccc(Oc3ccc(F)cc3)cc2)CCOCC1` belongs -0.0695% [at 115 µM]. For the compound `CCCCCOc1ccccc1/C(=C\SC)n1ccnc1`, the Potency is 2.29 µM (active).

In the case of `Nc1nc2ccccc2n1Cc1ccc(F)cc1`, the Potency was 24.5 µM (active). For `C[C@H]1[C@H]2CC[C@H]3[C@@H]4CC=C5C[C@@H](N(C)C)CC[C@]5(C)[C@H]4CC[C@]23CN1C`, the “activity change, negative = inhibition” value is 14.3%. Regarding `Clc1ccc(C(Cn2ccnc2)OCc2ccc(Sc3ccccc3)cc2)c(Cl)c1` (centres undefined), the Potency was 15.5 µM (active). Take `CC[C@H](c1ccc(O)cc1)[C@@H](CC)c1ccc(O)cc1`: the “activity change, negative = inhibition” value is -14.6%. With `Cc1cccc(N(C)C(=S)Oc2ccc3c(c2)C2CCC3C2)c1` (centres undefined), the Potency was 9.11 µM (active).

For the compound `CCOC(=O)/C=C(C)/C=C/C=C(C)/C=C/c1c(C)cc(OC)c(C)c1C`, the Potency was 24.5 µM (active). Regarding `CC[C@@]1(O)C(=O)OCc2c1cc1n(c2=O)Cc2cc3c(CN(C)C)c(O)ccc3nc2-1`, the “activity change, negative = inhibition” value is 4.98%.

Another assay has as its target Voltage-gated inwardly rectifying potassium channel KCNH2 (Homo sapiens) (UniProt Q12809). In words: Human Ether-a-go-go-Related Gene (hERG) channel small molecule antagonists: fluorescence cell-based qHTS assay (AID 1671200).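 For activity change, negative = inhibition: hERG-expressing U2OS cells given a thallium stimulus after FluxOR II dye loading.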 The following applies: hERG-U2OS cells, FluxOR thallium flux fluorescence; series mostly up to 76.8 µM; activity change, negative = inhibition: at the top concentration. A digest of the protocol:
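Fluorescence at 540 nm emission (480 nm excitation) was recorded kinetically for 2 min at 1-second intervals once the thallium-containing stimulus reached cells previously loaded with FluxOR II dye.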
For the compound `O=c1[nH]sc2ccccc12`, the Potency was 49 µM (active). Still for that read-out and setting: next, `CN(C)C(=O)C1(N2CCCCC2)CCN(CC[C@@]2(c3ccc(Cl)c(Cl)c3)CN(C(=O)c3ccccc3)CCO2)CC1`: 11.5 µM (active). With `O=C1c2ccccc2Cc2ccccc21`, the “activity change, negative = inhibition” value is -2.08%. The same measure, in the same setting: to `Oc1cccc(-c2c3nc(c(-c4cccc(O)c4)c4ccc([nH]4)c(-c4cccc(O)c4)c4nc(c(-c5cccc(O)c5)c5ccc2[nH]5)CC4)C=C3)c1` belongs 0.028% [at 35.3 µM]; to `CCCCCCCCCCCCCCCS(=O)(=O)Oc1ccccc1`, -26% [at 35.3 µM].

For `Oc1ccc(N=Nc2ccccc2)cc1`, the “activity change, negative = inhibition” value is -12.1%. On the same count and under the same terms, next, `Cc1cc(O)c(Cl)c(C)c1Cl`: 14.9%. For `C[C@@H]1C[C@H]2[C@@H]3CCC4=CC(=O)C=C[C@]4(C)[C@@]3(Cl)[C@@H](O)C[C@]2(C)[C@@]1(OC(=O)c1ccco1)C(=O)CCl`, the “activity change, negative = inhibition” value is -19.1% [at 35.3 µM]. In the case of `NNc1nc(-c2ccc([N+](=O)[O-])cc2)cs1`, the Potency was 19.5 µM (active).

As for `NNC(=O)c1cccc(C(=O)NN)c1`, the “activity change, negative = inhibition” value is -0.699%. `C/C(=C(/OCCOc1ccc(Cl)cc1)c1ccc(Cl)cc1Cl)n1ccnc1`: the Potency was 6.74 µM (active). Regarding `O=C(N/N=C/c1ccccc1O)c1ccncc1`, the “activity change, negative = inhibition” value was -1.61% [at 35.3 µM]. The same measure, in the same setting: to `ON=C1CCCC1` belongs -10.3%. Same read-out and setting: next, `CCCCC(CC)COC(=O)c1ccccc1C(=O)O` (centres undefined): -9.46%; `CC(C)(C)c1ccc(C(=O)O)cc1`: 0.883%. The same measure, in the same setting: to `C[n+]1ccn(Cc2ccccc2)c1` belongs -9.77%; to `O=C(NO)C1(NS(=O)(=O)c2ccc(Oc3ccc(F)cc3)cc2)CCOCC1`, -2.55%. On to `CCCCCOc1ccccc1/C(=C\SC)n1ccnc1`, for which the Potency is 15.1 µM (active). On to `C[C@H]1[C@H]2CC[C@H]3[C@@H]4CC=C5C[C@@H](N(C)C)CC[C@]5(C)[C@H]4CC[C@]23CN1C`, for which the “activity change, negative = inhibition” value is -4.57% [at 35.3 µM]. Consider `Clc1ccc(C(Cn2ccnc2)OCc2ccc(Sc3ccccc3)cc2)c(Cl)c1` (centres undefined), for which the Potency was 9.52 µM (active). Take `CC[C@H](c1ccc(O)cc1)[C@@H](CC)c1ccc(O)cc1`: the Potency result is “inactive”. Regarding `Cc1cccc(N(C)C(=S)Oc2ccc3c(c2)C2CCC3C2)c1` (centres undefined), the “activity change, negative = inhibition” value was -12.3% [at 35.3 µM]. The same measure, in the same setting: to `CCOC(=O)/C=C(C)/C=C/C=C(C)/C=C/c1c(C)cc(OC)c(C)c1C` belongs 4.72% [at 35.3 µM]; to `CC[C@@]1(O)C(=O)OCc2c1cc1n(c2=O)Cc2cc3c(CN(C)C)c(O)ccc3nc2-1`, 11.9% [at 35.3 µM].
